Experimental data taken from the supplement of paper PMC8728848.
This is one part of a sample in which the strongest signals are shown more often than they occur.

Tests used:
Test in all cases: glycan array binding signal (z-score within array); higher = stronger binding
Conditions in all cases: glycan notation: IUPAC condensed, linker removed
[1] = biological target: Fuc(a1-2)Gal(b1-3)GlcNAc(b1-2)Man(a1-3)[Fuc(a1-2)Gal(b1-3)GlcNAc(b1-2)Man(a1-6)]Man(b1-4)GlcNAc(b1-4)GlcNAc
Method in brief: (§1)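 Glycan array binding is given as a within-array Z-score, which can be read as non-binding when negative. The arrays, 3228 of them, came from the Consortium for Functional Glycomics database and were retained only where the protein sequence was available. Z-scores were averaged across arrays of the same protein sequence at different concentrations or buffers and across linkers.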

[2] = biological target: Fuc(a1-2)Gal(b1-3)GlcNAc(b1-3)[Gal(b1-4)[Fuc(a1-3)]GlcNAc(b1-6)]Gal(b1-4)Glc
Method in brief: as §1

[3] = biological target: Fuc(a1-2)Gal(b1-3)[Fuc(a1-4)]GlcNAc(b1-2)Man(a1-3)[Fuc(a1-2)Gal(b1-3)[Fuc(a1-4)]GlcNAc(b1-2)Man(a1-6)]Man(b1-4)GlcNAc(b1-4)GlcNAc
Method in brief: as §1

Fuc(a1-2)Gal(b1-4)GlcNAc = biological target: Fuc(a1-2)Gal(b1-4)GlcNAc
Method in brief: as §1

Fuc(a1-2)Gal6S(b1-4)Glc = biological target: Fuc(a1-2)Gal6S(b1-4)Glc
Method in brief: as §1

Fuc(a1-2)[Gal(a1-3)]Gal = biological target: Fuc(a1-2)[Gal(a1-3)]Gal
Method in brief: as §1

[4] = biological target: Fuc(a1-2)[Gal(a1-3)]Gal(b1-4)[Fuc(a1-3)]Glc
Method in brief: as §1

[5] = biological target: Fuc(a1-2)[GalNAc(a1-3)]Gal(b1-3)GalNAc(a1-3)[Fuc(a1-2)]Gal(b1-4)GlcNAc
Method in brief: as §1

[6] = biological target: Fuc(a1-2)[GalNAc(a1-3)]Gal(b1-3)GalNAc(b1-3)Gal(a1-4)Gal(b1-4)Glc
Method in brief: as §1

[7] = biological target: Fuc(a1-2)[GalNAc(a1-3)]Gal(b1-4)Glc
Method in brief: as §1

[8] = biological target: Fuc(a1-2)[GalNAc(a1-3)]Gal(b1-4)GlcNAc(b1-2)Man(a1-3)[Fuc(a1-2)[GalNAc(a1-3)]Gal(b1-4)GlcNAc(b1-2)Man(a1-6)]Man(b1-4)GlcNAc(b1-4)GlcNAc
Method in brief: as §1

[9] = biological target: Fuc(a1-2)[GalNAc(a1-3)]Gal(b1-4)GlcNAc(b1-3)Gal(b1-4)GlcNAc(b1-3)Gal(b1-4)GlcNAc
Method in brief: as §1

[10] = biological target: Fuc(a1-2)[GalNAc(a1-3)]Gal(b1-4)GlcNAc(b1-3)[Fuc(a1-2)[GalNAc(a1-3)]Gal(b1-4)GlcNAc(b1-6)]GalNAc
Method in brief: as §1

[11] = biological target: Fuc(a1-2)[GalNAc(a1-4)]Gal(b1-4)GlcNAc
Method in brief: as §1

[12] = biological target: Fuc(a1-3)[Gal(b1-4)]GlcNAc(b1-4)Gal(b1-4)[Fuc(a1-3)]GlcNAc(b1-4)Gal(b1-4)[Fuc(a1-3)]GlcNAc
Method in brief: as §1

Gal(a1-4)GlcNAc = biological target: Gal(a1-4)GlcNAc
Method in brief: as §1

Gal(b1-2)Gal = biological target: Gal(b1-2)Gal
Method in brief: as §1

Gal(b1-3)GalNAc = biological target: Gal(b1-3)GalNAc
Method in brief: as §1

[13] = biological target: Gal(b1-3)GlcNAc(b1-2)[Gal(b1-3)GlcNAc(b1-6)]Man(a1-6)[Gal(b1-3)GlcNAc(b1-2)Man(a1-3)]Man(b1-4)GlcNAc(b1-4)GlcNAc
Method in brief: as §1

[14] = biological target: Gal(b1-3)GlcNAc(b1-6)GalNAc
Method in brief: as §1

[15] = biological target: Gal(b1-3)[Neu5Ac(a2-6)]GalNAc
Method in brief: as §1

Gal(b1-4)Glc = biological target: Gal(b1-4)Glc
Method in brief: as §1

[16] = biological target: Gal(b1-4)GlcNAc(b1-2)Man(a1-3)[Gal(b1-4)GlcNAc(b1-2)Man(a1-6)]Man(b1-4)GlcNAc(b1-4)GlcNAc
Method in brief: as §1

[17] = biological target: Gal(b1-4)GlcNAc(b1-2)Man(a1-3)[GlcNAc(b1-4)][Gal(b1-4)GlcNAc(b1-2)Man(a1-6)]Man(b1-4)GlcNAc(b1-4)GlcNAc
Method in brief: as §1

[18] = biological target: Gal(b1-4)GlcNAc(b1-2)Man(a1-6)[GlcNAc(b1-2)Man(a1-3)]Man(b1-4)GlcNAc(b1-4)GlcNAc
Method in brief: as §1

[19] = biological target: Gal(b1-4)GlcNAc(b1-3)[Gal(b1-4)GlcNAc(b1-6)]Gal(b1-4)GlcNAc
Method in brief: as §1

Gal3S(b1-4)GlcNAc = biological target: Gal3S(b1-4)GlcNAc
Method in brief: as §1

Gal4S(b1-4)GlcNAc = biological target: Gal4S(b1-4)GlcNAc
Method in brief: as §1

GalNAc(a1-3)Gal = biological target: GalNAc(a1-3)Gal
Method in brief: as §1

GalNAc(a1-3)GalNAc = biological target: GalNAc(a1-3)GalNAc
Method in brief: as §1

B1: HPAIIITrx (Helix pomatia), Q1KM18 (protein)
chain: MLFVTIISLGLLAIVHGQCALKTIAFSAAIDREQTFDANQVVIYDIVITNHGNAYDNSTGLFTAPVDGMYSFQLNLLTIKEKEGWLELVHNGQLKVSVYAKQDSTYDSSSNSVIIKMKEGDRVNVRAHKKSGLFGRDDELYNTFSGHFLSGL
glycan array binding signal (z-score) [1]: 3.03 | glycan array binding signal (z-score) [2]: -0.143 | glycan array binding signal (z-score) [3]: 3.07 | glycan array binding signal (z-score) (Fuc(a1-2)Gal(b1-4)GlcNAc): -0.3 | glycan array binding signal (z-score) (Fuc(a1-2)Gal6S(b1-4)Glc): -0.211 | glycan array binding signal (z-score) (Fuc(a1-2)[Gal(a1-3)]Gal): -0.256 | glycan array binding signal (z-score) [4]: -0.413 | glycan array binding signal (z-score) [5]: 4.37 | glycan array binding signal (z-score) [6]: 3.47 | glycan array binding signal (z-score) [7]: 2.02 | glycan array binding signal (z-score) [8]: 6.33 | glycan array binding signal (z-score) [9]: 2.94 | glycan array binding signal (z-score) [10]: 3.2 | glycan array binding signal (z-score) [11]: 3.52 | glycan array binding signal (z-score) [12]: -0.564 | glycan array binding signal (z-score) (Gal(a1-4)GlcNAc): -0.387 | glycan array binding signal (z-score) (Gal(b1-2)Gal): 0.163 | glycan array binding signal (z-score) (Gal(b1-3)GalNAc): -0.149 | glycan array binding signal (z-score) [13]: -0.132 | glycan array binding signal (z-score) [14]: -0.368 | glycan array binding signal (z-score) [15]: -0.314 | glycan array binding signal (z-score) (Gal(b1-4)Glc): -0.056 | glycan array binding signal (z-score) [16]: -0.38 | glycan array binding signal (z-score) [17]: -0.402 | glycan array binding signal (z-score) [18]: -0.301 | glycan array binding signal (z-score) [19]: -0.21 | glycan array binding signal (z-score) (Gal3S(b1-4)GlcNAc): -0.024 | glycan array binding signal (z-score) (Gal4S(b1-4)GlcNAc): -0.358 | glycan array binding signal (z-score) (GalNAc(a1-3)Gal): 2.5 | glycan array binding signal (z-score) (GalNAc(a1-3)GalNAc): 3.35
